In PubChem BioAssay AID624256 (NMMLSC, 2012):
The whole screen tested about 360,000 compounds, of which about 3,700 (1%) were called active. About 2% were inconclusive and are not listed.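 How the source made its calls: active means normalized GFP-positive differentiation at or above the plate's own cutoff, the solvent-only control mean plus 3 SD; inconclusive means no clear call, values can overlap the other calls; inactive means the rest.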 The list comes from a sample in which actives are over-represented; it also holds similar structures and randomly drawn compounds.

experiment: HoxA9-arrested leukemia cell differentiation promoters – flow cytometry, MLPCN library, primary screen (AID 624256); conditions: ER-HoxA9 myeloid progenitors, lysozyme-GFP differentiation, at 10 µM; GFP+ MAC1+ double positive: measured here: differentiation confirmed by MAC1 staining, stronger effect = higher value; normalized GFP-positive differentiation: stronger effect = higher value;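 on GFP+ MAC1+ double positive: cells exposed to compound for four days before flow analysis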;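 on normalized GFP-positive differentiation: cells exposed to compound for four days before flow analysis; 0% = DMSO wells and 100% = fulvestrant positive control at 5 µM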

SMILES | GFP+ MAC1+ double positive | outcome | normalized GFP-positive differentiation
CCc1nc2c(OCCOc3ccc(F)cc3)cccn2c1N(C)C(=O)c1ccccc1F | 0.6% | inactive | –
COc1cc(N=Cc2c(O)[nH]c3ccccc23)cc(OC)c1OC | 16.7% | – | 15.8% (active)
Cc1ccc(Nc2ccccc2N)cc1 | 0.6% | – | 231% (active)
CCc1c(C)sc(NC(=O)c2cccs2)c1C(N)=O | 7.9% | – | 14.1% (active)
O=c1c(F)cn(C2CCCO2)c(=O)n1Cc1ccccc1Cl (stereo unspecified) | 11.2% | inactive | –
C=CCn1c2c(c3ccccc31)CCC2 | 1.4% | inactive | –
O=C(Nc1ccc(Cl)cc1)c1csc([C@H]2C[C@H](O)[C@@H](CO)O2)n1 | 0.4% | inactive | –
COc1ccc(S(=O)(=O)NCCCCOc2ccc(Cl)cc2)cc1 | 0.7% | inactive | –
FC(F)(F)Oc1ccccc1C(c1nnnn1C1CCCCC1)N1CCN(C/C=C/c2ccccc2)CC1 (stereo unspecified) | 1.6% | inactive | –
Cc1cccc(C)c1NC(=O)C(c1cccc2ccccc12)n1c(=O)c(-c2ccco2)nc2ccccc21 (stereo unspecified) | 3.2% | inactive | –
Cn1c(=O)c2cc(NC(=O)NCCc3cccs3)ccc2n1Cc1cccc(C(F)(F)F)c1 | 1.6% | inactive | –
COc1cccc(-c2nc3n(n2)C(c2ccccc2Cl)C(C(N)=O)=C(C)N3)c1 (stereo unspecified) | 1.5% | inactive | –
CC1(C(=O)NCc2ccccc2)CSCC(=O)N1CCCN1CCOCC1 (stereo unspecified) | 4% | inactive | –
c1nc(COc2nsnc2N2CCOCC2)cs1 | 7.1% | – | 13.2% (active)
CCCc1cc(-c2n[nH]c(=S)n2Cc2ccccc2)cs1 | 5.8% | inactive | –
CC(C)N1C(=O)c2ccccc2NC(=O)C1C(=O)NCc1cccs1 (stereo unspecified) | 2.7% | inactive | –
O=C1c2ccccc2-c2ncnc3c(N4CCOCC4)cc(N4CCOCC4)c1c23 | 4.8% | – | 41.7% (active)
O=C(O)Cc1ccc(NCc2ccccc2Cl)cc1 | 0.6% | inactive | –
CCOC(=O)c1c(-c2ccccc2)oc2cc(Br)c(O)c(C=O)c12 | 0.5% | inactive | –
CC1CCCC(NC(=O)c2cc(S(=O)(=O)N3CCCCC3)ccc2Cl)C1C (stereo unspecified) | 1.2% | inactive | –
COc1cc(/C=C2/SC(=S)N(Cc3ccccc3)C2=O)cc(OC)c1O | 6.9% | – | 111% (active)

SMILES | GFP+ MAC1+ double positive | outcome | normalized GFP-positive differentiation
CC(C)N(C(=O)[C@H]1C[C@H](CC(=O)NC(C)(C)C)C(=O)N2CCc3c([nH]c4ccc(Cl)cc34)[C@]12C)C(C)C | 1.5% | – | 8.17% (active)
Cc1cc(C)n(C(=O)c2ccc(C)c(S(=O)(=O)N3CCOCC3)c2)n1 | 3.4% | – | 11% (active)
Cc1ccc(CNC(=O)CN2CCN(Cc3ccc(Cl)cc3)C2=O)cc1 | 1% | inactive | –
COc1ccc(N(CC(=O)N2CCCCCC2)S(=O)(=O)c2ccccc2)cc1 | 2.2% | inactive | –
COc1ccc(-c2nc3ccc(Br)cn3c2Cc2ccc(C)cc2)cc1OC | 0.6% | inactive | –
O=S1(=O)CC(N2CCN(CCO)CC2)CN1Cc1cn(Cc2cccc(Cl)c2)nn1 (stereo unspecified) | 1.8% | inactive | –
CCOc1ccc(C(=O)Nc2cccc(-c3ccc4nncn4n3)c2)cc1 | 1.2% | inactive | –
O=C(COC(=O)Cn1cnc2ccccc2c1=O)NCc1ccccc1Cl | 0.9% | inactive | –
CCOc1ccc2[nH]c(=S)sc2c1 | 0% | inactive | –
COc1ccc(NC(=O)Nc2ccc3c(c2)C(=O)N([C@H](C)CO)C[C@H](C)[C@@H](CN(C)C(=O)Nc2ccc4c(c2)OCO4)O3)cc1 | 2.5% | inactive | –
O=C(Cc1c(O)c2ccccc2[nH]c1=O)NCc1ccccc1 | 0.1% | inactive | –
CC1(C(=O)Nc2ccc3c(c2)OCCO3)CSCC(=O)N1CCOc1ccccc1 (stereo unspecified) | 3.3% | inactive | –
COc1cnc(-c2ccccn2)nc1Oc1ccc(C(C)(C)C)cc1 | 12.1% | – | 308% (active)
CC1(C)OC(=O)C2=C(C[C@@H](C3CCCC3)O[C@@H]2c2ccc(Cl)cc2)O1 | 1.8% | inactive | –
Cc1ccc(NC(=O)[C@H](Cc2ccccc2)NC(=O)CC[C@H]2O[C@@H](n3ccc(=O)[nH]c3=O)[C@H](O)[C@@H]2O)cc1C | 0.8% | inactive | –
COc1ccc(C(=O)C[n+]2ccc(N)c(C)c2C)cc1 | 10.1% | – | 39.6% (active)
CCN(CC)CCN(C)C(c1ccnc2ccccc12)c1nnnn1-c1ccc2c(c1)OCCO2 (stereo unspecified) | 2.1% | inactive | –
Cc1ccc(-c2csc(NC(=O)C3=COCCO3)n2)cc1C | 0% | inactive | –
CC(=O)Nc1cccc(Nc2ccc(C#N)cc2)c1 | 0.5% | inactive | –
CN(C)C(=O)c1cccc(-c2cnc3c(NC=O)cc(-c4ccc(F)cc4)cn23)c1 | 1.2% | inactive | –
CCOC(=O)C1=CC[C@@H](c2ccncc2)N(S(=O)(=O)c2ccc(C)cc2)C1 | 1.2% | inactive | –

SMILES | GFP+ MAC1+ double positive | outcome | normalized GFP-positive differentiation
Cc1ccc(COc2ccc(C(=O)NN)cc2)cc1 | 4.6% | – | 335% (active)
NC(c1csc(NC(=O)Nc2ccccc2Oc2ccccc2)n1)c1ccccc1Cl (stereo unspecified) | 0.8% | inactive | –
O[C@H]1CN(Cc2cccs2)[C@@H](c2ccc(Cl)cc2)C[C@@H]1n1cc(C2CC2)nn1 | 1.3% | – | 3.49% (inactive)
Nc1ccc(C(=O)N2CCN(S(=O)(=O)c3ccc(Cl)cc3)CC2)cc1[N+](=O)[O-] | 0.1% | inactive | –
O=C(Nc1ccc2c(c1)OCCO2)C1c2ccccc2OCC(=O)N1Cc1ccccn1 (stereo unspecified) | 1.3% | inactive | –
CC(C)CN1C(=O)CN(S(C)(=O)=O)CC1(C)C(=O)NCc1ccccc1 (stereo unspecified) | 1.1% | inactive | –
O=[N+]([O-])c1ccccc1Nc1ccc(O)cc1 | 0.4% | inactive | –
CC(C)C[C@H]1CNC(=O)C(=O)N1C[C@H]1CCCN1C[C@H](Cc1ccc(O)cc1)N1C[C@H](CC(C)C)N(CC2CCCCCC2)C(=O)C1=O | 1.3% | inactive | –
Cc1cc(O)c(C2(O)C(=O)Nc3ccccc32)cc1C (stereo unspecified) | 0.4% | inactive | –
CCOC(=O)C1=C(CN2CCc3ccccc32)NC(=O)NC1c1ccc(Cl)cc1 (stereo unspecified) | 3.7% | inactive | –
CCCCNC(=O)c1nc(C2CCN(S(=O)(=O)c3ccc(F)c(F)c3)CC2)oc1-c1cccc(C(F)(F)F)c1 | 0.6% | inactive | –
Cc1nc2c(OCC(=O)C(C)(C)C)cccn2c1N(C)Cc1cccs1 | 2.1% | inactive | –
CN(CCOc1ccccc1)C(=O)c1cc(-c2ccco2)nc2ccccc12 | 1.1% | inactive | –
CCOC(=O)N1CCN(C(=O)C2CC(c3ccc(F)cc3)=NO2)CC1 (stereo unspecified) | 1.8% | inactive | –
COC(=O)c1ccc(NCc2cc(O)ccc2O)cc1 | 1.6% | inactive | –
Nc1[nH]c(C(=O)c2ccccc2)c(-c2ccncc2)c1C(=O)NCc1cccc2ccccc12 | 1.6% | inactive | –
O=C(Cc1ccc(Cl)cc1)c1ccccc1 | 0.7% | inactive | –
CC1CCCCC1NC(=O)COC(=O)Cc1ccc(Cl)cc1 (stereo unspecified) | 1.4% | inactive | –
O=C(C[C@H]1CC[C@H]2[C@@H](COC[C@H](O)CN2C(=O)c2ccccn2)O1)N1CCN(c2ccccc2)CC1 | 2.6% | inactive | –
CC(C)(C)NC(=O)C(CCc1ccccc1)n1c(=O)c(-c2ccccc2)nc2ccccc21 (stereo unspecified) | 3.2% | inactive | –
CSCCC(NS(=O)(=O)c1ccc(C)cc1)C(=O)N1CCCC1 (stereo unspecified) | 1.3% | inactive | –

SMILES | GFP+ MAC1+ double positive | outcome | normalized GFP-positive differentiation
CO[C@@H]1CN(C)C(=O)c2cc(NC(=O)C3CC3)ccc2OC[C@H](C)N(C(=O)CN2CCOCC2)C[C@@H]1C | 1.2% | inactive | –
O=C1Nc2ccccc2NC(c2ccc3c(c2)OCO3)=C1N(Cc1ccc(F)cc1)C(=O)c1ccco1 | 0.3% | inactive | –
CCCOC(=O)c1[nH]c2c(c1C)C(=O)CC(c1cc(OC)c(OC)c(OC)c1)C2 (stereo unspecified) | 8.6% | – | 37% (active)
O=C(c1ccco1)N1CCN(C(=O)C2CC(c3ccc(Cl)c(Cl)c3)=NO2)CC1 (stereo unspecified) | 0.9% | inactive | –
CN1OC[C@@H]2CN(C(=O)C(C)(C)C)[C@H](c3ccc(-n4ccnc4)cc3)C[C@@H]21 | 0.2% | inactive | –
COC(=O)Cc1c(-c2[nH]c3ccccc3c2CC(=O)OC)[nH]c2ccccc12 | 17.1% | – | 207% (active)
COc1ccc(Cn2c(=O)oc3ccccc32)cc1 | 0.5% | inactive | –
Cc1cc(C)cc(OCC(=O)NNC(=O)c2cc3ccccc3oc2=O)c1 | 0.7% | inactive | –
Cc1cc(=O)oc2ccc(OCC(=O)O)cc12 | 2.2% | inactive | –
O=S1(=O)CCN2C(=N1)SC1=C2CCN(Cc2ccccc2)C1 | 0.5% | inactive | –
CC(C)c1nc(SCC(=O)Nc2cccc(C(=O)O)c2)c2c3c(sc2n1)CCCC3 | 1.4% | inactive | –
N#Cc1c(C(F)(F)F)cc(-c2ccccc2)nc1SCC(=O)N1CCOCC1 | 1.4% | inactive | –
Nc1nc2c(ncn2[C@@H]2O[C@H](CNS(=O)(=O)N3CCc4ccccc4C3)[C@@H](O)[C@H]2O)c(=O)[nH]1 | 0.7% | inactive | –
c1ccc2cc3c(NCCN4CCOCC4)ccnc3cc2c1 | 8.7% | – | 189% (active)
CCOc1ccc(Cn2nnc(C(=O)Nc3ccc(OC)cc3OC)c2N)cc1 | 12.5% | – | 38% (active)
CC(C)CNC(=O)C1(C)CCCN1C(=O)CSc1ccccc1 (stereo unspecified) | 1.4% | inactive | –
NNC(=O)c1oc2nc(-c3ccccc3)cc(-c3ccco3)c2c1N | 1% | – | 38.1% (active)
COC(=O)c1ccc(-c2noc(CN(Cc3ccccn3)CC3CCCO3)n2)cc1 (stereo unspecified) | 0.3% | inactive | –
COCCCn1cc(CN2CC(N(C)C)CS2(=O)=O)nn1 (stereo unspecified) | 0.8% | inactive | –
COc1ccccc1CNC(=O)c1cc(=O)c2ccccc2o1 | 1% | inactive | –
